Test results published in PubChem BioAssay (EPA / NIEHS).
The source made the active and inactive calls. Rule for the calls: active = hit-call score of the fitted dose curve at least 0.9, where 1 is the maximum; inactive = score below 0.9.

Experiments:
[1] = target: CCAAT/enhancer-binding protein beta (Homo sapiens) (UniProt P17676); assay: ATG_C_EBP_CIS: Attagene CIS-FACTORIAL HepG2 Assay for human CCAAT/Enhancer Binding Protein (C/EBP) beta (AID 2282927); conditions: HepG2 Attagene cis-factorial transcription factor reporter; actives raise or lower the signal
CCAAT/enhancer-binding protein beta (Homo sapiens), sequence (P17676 whole entry, looked up): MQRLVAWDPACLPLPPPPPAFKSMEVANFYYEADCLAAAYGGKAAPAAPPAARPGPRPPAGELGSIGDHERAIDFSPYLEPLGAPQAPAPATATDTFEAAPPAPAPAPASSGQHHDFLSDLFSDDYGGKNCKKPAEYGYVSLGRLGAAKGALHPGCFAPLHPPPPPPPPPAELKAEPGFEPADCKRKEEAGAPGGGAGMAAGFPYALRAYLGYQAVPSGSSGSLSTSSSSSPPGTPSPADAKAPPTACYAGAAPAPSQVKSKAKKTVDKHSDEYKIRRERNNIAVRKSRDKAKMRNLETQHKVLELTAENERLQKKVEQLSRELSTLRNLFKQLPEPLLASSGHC
How it was run: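 HepG2, transient MRTU transfection, 24 h treatment. RT-PCR plus CE fluorescence; DMSO negative control, bidirectional fit.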

[2] = ATG_CMV_CIS: Attagene CIS-FACTORIAL HepG2 Assay for human CMV (Internal Marker) (AID 2282928); conditions: HepG2 CMV promoter reporter, transcription factor profiling; actives raise or lower the signal;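 note: endpoint acts as a background internal control marker rather than a target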
How it was run: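 After transient transfection of HepG2 with reporter transcription units driven by cis-regulatory promoters, cells receive test chemical for 24 h. Labeled reporter amplicons, digested with HpaI, are sized and quantified by capillary electrophoresis against DMSO.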

[3] = ATG_AP_1_CIS: Attagene CIS-FACTORIAL HepG2 Assay for human Activator Protein 1 (AP-1) (AID 2282931); conditions: HepG2 Attagene cis-factorial AP-1 reporter mRNA; actives raise or lower the signal
How it was run: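 Endogenous transcription-factor activity in human HepG2 liver cells is read through a cis-promoter reporter transcript, sampled 24 h after dosing. Detection uses RT-PCR with capillary electrophoresis; values come from bidirectional fitting relative to DMSO.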

[4] = ATG_AP_2_CIS: Attagene CIS-FACTORIAL HepG2 Assay for human Activator Protein 2 (AP-2) (AID 2282932); conditions: HepG2 AP-2 cis-reporter, Attagene transcription factor profiling; actives raise or lower the signal
How it was run: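 Multiplexed mRNA reporter assay in HepG2: cis-regulated units report endogenous factor activity after 24 h treatment. Fluorescence from capillary electrophoresis of RT-PCR products gives the signal, with DMSO as baseline.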

[5] = ATG_BRE_CIS: Attagene CIS-FACTORIAL HepG2 Assay for human Bone Morphogenetic Protein (BMP) Response Element (BRE) (AID 2282933); conditions: HepG2 BMP response element reporter, Attagene transcription factor profiling; actives raise or lower the signal
How it was run: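 Transient MRTU transfection of human HepG2 liver cells; 24 h compound treatment; total RNA isolated, reverse-transcribed, PCR-amplified, 6-FAM labelled, HpaI-cut, capillary electrophoresis. DMSO = negative control/baseline, bidirectional fit.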

[6] = ATG_E_Box_CIS: Attagene CIS-FACTORIAL HepG2 Assay for human Enhancer Box (E-box) (AID 2282936); conditions: HepG2 E-box cis-reporter transcription, actives raise or lower the signal
How it was run: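 First, HepG2 cells receive multiple cis-regulated reporter constructs by transient transfection. Next, chemicals are applied for 24 h. Finally, reporter mRNA is quantified via RT-PCR and capillary electrophoresis, with DMSO as baseline.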

[7] = ATG_M_61_CIS: Attagene CIS-FACTORIAL HepG2 Assay for M61 Transcription Factor (Internal Marker) (AID 2282937); conditions: HepG2 Attagene CIS-FACTORIAL M61 internal marker reporter; actives raise or lower the signal
How it was run: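 Cells were transfected with reporter units under cis-regulatory promoters, treated with chemicals for 24 h, then lysed for RNA. Reporter transcripts were quantified by RT-PCR and capillary electrophoresis, and activity was fitted bidirectionally against DMSO.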

[8] = ATG_EGR_CIS: Attagene CIS-FACTORIAL HepG2 Assay for human Early Growth Response 1 (EGR1) (AID 2282938); conditions: HepG2 Attagene CIS-FACTORIAL EGR reporter mRNA; actives raise or lower the signal
How it was run: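 Endogenous TF activity in HepG2 liver cells was gauged through cis-promoter reporter constructs transiently transfected. After 24 h dosing, reporter mRNA was quantified by RT-PCR and capillary electrophoresis, and curves fitted in both directions versus DMSO.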

[9] = ATG_Ets_CIS: Attagene CIS-FACTORIAL HepG2 Assay for human Erythroblast Transformation Specific (ETS) (AID 2282941); conditions: HepG2 ETS cis-reporter transcription, actives raise or lower the signal
How it was run: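 Human HepG2 hepatoma cells were transiently transfected with promoter-driven reporter constructs and treated for 24 hours. Reporter transcripts were quantified by RT-PCR with fluorescent primer extension; bidirectional curve fitting used DMSO as reference.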

[10] = target: Hepatocyte nuclear factor 3-beta (Homo sapiens) (UniProt Q9Y261); assay: ATG_FoxA2_CIS: Attagene CIS-FACTORIAL HepG2 Assay for human Forkhead box A2 (FOXA2) (AID 2282942); conditions: HepG2 cis-reporter transcription factor activity, 24 h; actives raise or lower the signal
Hepatocyte nuclear factor 3-beta (Homo sapiens), sequence (Q9Y261 whole entry, looked up): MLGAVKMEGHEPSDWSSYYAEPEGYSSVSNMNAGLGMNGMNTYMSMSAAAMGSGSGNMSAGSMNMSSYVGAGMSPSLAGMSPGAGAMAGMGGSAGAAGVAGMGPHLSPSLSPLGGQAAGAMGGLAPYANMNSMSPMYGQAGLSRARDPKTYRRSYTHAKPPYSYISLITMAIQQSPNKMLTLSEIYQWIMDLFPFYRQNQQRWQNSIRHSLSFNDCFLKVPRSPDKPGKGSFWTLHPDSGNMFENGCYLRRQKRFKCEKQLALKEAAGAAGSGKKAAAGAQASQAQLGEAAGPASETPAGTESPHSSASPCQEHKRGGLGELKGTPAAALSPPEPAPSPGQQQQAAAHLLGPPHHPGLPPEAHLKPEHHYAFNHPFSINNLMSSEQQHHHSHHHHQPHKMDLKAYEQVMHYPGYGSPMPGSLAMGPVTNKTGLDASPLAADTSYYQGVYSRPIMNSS
How it was run: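 Endogenous transcription factor activity was read in HepG2 cells carrying transiently transfected cis-promoter reporter units. After 24 h dosing, reporter mRNA was quantified by RT-PCR and capillary electrophoresis, and values fitted bidirectionally versus DMSO.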

[11] = ATG_FoxO_CIS: Attagene CIS-FACTORIAL HepG2 Assay for human Forkhead box O (FoxO) (AID 2282943); conditions: HepG2 Attagene cis-reporter, FoxO element, mRNA; actives raise or lower the signal
How it was run: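 Transfected HepG2 reporter cells exposed to test chemical for 24 h; reporter RNA measured by reverse transcription, PCR and fluorescent capillary electrophoresis; curves fitted for increases and decreases against DMSO.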

[12] = ATG_GATA_CIS: Attagene CIS-FACTORIAL HepG2 Assay for human GATA Binding Protein (AID 2282944); conditions: HepG2 GATA cis-element reporter, Attagene multiplex mRNA; actives raise or lower the signal
How it was run: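 Transient MRTU transfection, HepG2, 24 h compound exposure. Total RNA → oligo(dT) RT → PCR → 6-FAM primer extension → HpaI cut → CE. Bidirectional fit vs DMSO.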

[13] = ATG_ISRE_CIS: Attagene CIS-FACTORIAL HepG2 Assay for human Interferon Regulatory Factor 1 (IRF1) binding to an Interferon-Stimulated Response Element (ISRE) (AID 2282948); conditions: HepG2 ISRE cis-reporter (Attagene), mRNA transcription readout; actives raise or lower the signal
How it was run: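 Cell-based cis-reporter assay; HepG2; 24 h exposure; reporter mRNA by RT-PCR plus capillary electrophoresis fluorescence; activity in either direction scored relative to DMSO.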

[14] = ATG_M_32_CIS: Attagene CIS-FACTORIAL HepG2 Assay for M32 Transcription Factor (Internal Marker) (AID 2282949); conditions: HepG2 Attagene cis-factorial M32 reporter, mRNA; actives raise or lower the signal;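 note: background control marker of the multiplexed CIS panel rather than a real target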
How it was run: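 Internal background marker read-out: RT-PCR/capillary electrophoresis fluorescence of reporter transcripts from transiently transfected HepG2 cells after 24 h chemical exposure. Activity fitted bidirectionally relative to DMSO negative control.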

[15] = ATG_M_06_CIS: Attagene CIS-FACTORIAL HepG2 Assay for M06 Transcription Factor (Internal Marker) (AID 2282950); conditions: HepG2 Attagene CIS-FACTORIAL M06 internal marker reporter; actives raise or lower the signal
How it was run: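 Read-out is fluorescence of labelled reporter cDNA fragments resolved by capillary electrophoresis after RT-PCR. Cells: HepG2 carrying transfected cis-promoter reporter units, treated 24 h. Gain or loss of signal fitted relative to DMSO.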

[16] = target: Hepatocyte nuclear factor 6 (Homo sapiens) (UniProt Q9UBC0); assay: ATG_HNF6_CIS: Attagene CIS-FACTORIAL HepG2 Assay for human Hepatocyte Nuclear Factor 6 (HNF6) (AID 2282952); conditions: HepG2 Attagene cis-factorial HNF6 reporter transcription; actives raise or lower the signal
Hepatocyte nuclear factor 6 (Homo sapiens), sequence (Q9UBC0 whole entry, looked up): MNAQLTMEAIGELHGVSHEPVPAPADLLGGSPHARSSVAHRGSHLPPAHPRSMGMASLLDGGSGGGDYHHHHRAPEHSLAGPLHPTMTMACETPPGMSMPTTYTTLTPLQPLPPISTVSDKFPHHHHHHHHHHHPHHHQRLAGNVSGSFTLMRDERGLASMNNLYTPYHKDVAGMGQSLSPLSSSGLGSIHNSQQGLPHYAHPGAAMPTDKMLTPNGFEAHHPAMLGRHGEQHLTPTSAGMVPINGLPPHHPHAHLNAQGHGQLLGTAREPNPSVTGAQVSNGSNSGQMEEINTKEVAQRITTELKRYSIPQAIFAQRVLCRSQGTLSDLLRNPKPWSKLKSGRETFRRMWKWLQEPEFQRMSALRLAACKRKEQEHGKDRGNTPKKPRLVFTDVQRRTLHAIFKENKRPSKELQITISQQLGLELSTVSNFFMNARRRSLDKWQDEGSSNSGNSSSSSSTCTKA
How it was run: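 Multiplexed mRNA reporter assay in transfected HepG2; 24 h dosing; RT-PCR plus capillary electrophoresis fluorescence; DMSO-referenced bidirectional curve fitting.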

[17] = ATG_MRE_CIS: Attagene CIS-FACTORIAL HepG2 Assay for human Metal Responsive Element (MRE) (AID 2282954); conditions: HepG2 MRE cis-reporter transcription, Attagene multiplex; actives raise or lower the signal
How it was run: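 Fluorescent reporter fragments separated by capillary electrophoresis give mRNA induction for the MRE unit after 24 h treatment of transfected HepG2 cells. Endogenous transcription-factor activity is read; DMSO serves as negative control and baseline.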

[18] = ATG_Sox_CIS: Attagene CIS-FACTORIAL HepG2 Assay for human SRY-box transcription factor (SOX) (AID 2282960); conditions: HepG2 Attagene cis-factorial SOX reporter, mRNA; actives raise or lower the signal
How it was run: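 Transient MRTU transfection of HepG2; 24 h compound incubation; TriZol RNA, oligo(dT) RT, PCR, 6-FAM primer extension, HpaI cut, CE. Bidirectional fit, DMSO = baseline.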

[19] = target: Transcription factor Sp1 (Homo sapiens) (UniProt P08047); assay: ATG_Sp1_CIS: Attagene CIS-FACTORIAL HepG2 Assay for human Specificity Protein 1 (Sp1) (AID 2282961); conditions: HepG2 Sp1 cis-reporter transcription, actives raise or lower the signal
Transcription factor Sp1 (Homo sapiens), sequence (P08047 whole entry, looked up): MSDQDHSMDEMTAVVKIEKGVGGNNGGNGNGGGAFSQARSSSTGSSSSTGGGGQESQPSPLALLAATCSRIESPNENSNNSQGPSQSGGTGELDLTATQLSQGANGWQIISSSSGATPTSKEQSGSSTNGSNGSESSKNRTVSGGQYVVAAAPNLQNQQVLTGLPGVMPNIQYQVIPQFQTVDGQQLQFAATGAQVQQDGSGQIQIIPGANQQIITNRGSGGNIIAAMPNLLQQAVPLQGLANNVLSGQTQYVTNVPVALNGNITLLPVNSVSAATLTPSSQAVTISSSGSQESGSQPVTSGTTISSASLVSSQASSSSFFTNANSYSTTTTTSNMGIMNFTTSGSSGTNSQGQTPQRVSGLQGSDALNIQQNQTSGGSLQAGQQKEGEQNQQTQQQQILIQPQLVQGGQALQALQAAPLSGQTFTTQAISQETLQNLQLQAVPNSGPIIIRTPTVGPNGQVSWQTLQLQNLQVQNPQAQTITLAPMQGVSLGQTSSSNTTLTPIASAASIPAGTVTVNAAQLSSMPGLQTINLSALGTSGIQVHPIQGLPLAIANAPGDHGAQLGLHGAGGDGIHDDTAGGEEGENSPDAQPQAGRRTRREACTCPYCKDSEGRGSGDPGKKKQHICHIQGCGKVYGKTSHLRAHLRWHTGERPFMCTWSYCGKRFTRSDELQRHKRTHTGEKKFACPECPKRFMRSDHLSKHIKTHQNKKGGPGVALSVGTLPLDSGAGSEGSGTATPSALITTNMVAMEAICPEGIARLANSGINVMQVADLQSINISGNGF
How it was run: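 Endogenous Sp1 activity was gauged in human liver HepG2 cells bearing transfected reporter units under a cis-regulating promoter. After 24 h dosing, reporter mRNA was quantified by RT-PCR with capillary electrophoresis, and activity fitted bidirectionally versus DMSO.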

[20] = target: Signal transducer and activator of transcription 3 (Homo sapiens) (UniProt P40763); assay: ATG_STAT3_CIS: Attagene CIS-FACTORIAL HepG2 Assay for human Signal Transducer and Activator of Transcription 3 (STAT3) (AID 2282963); conditions: HepG2, Attagene cis-factorial STAT3 reporter transcription; actives raise or lower the signal
Signal transducer and activator of transcription 3 (Homo sapiens), sequence (P40763 whole entry, looked up): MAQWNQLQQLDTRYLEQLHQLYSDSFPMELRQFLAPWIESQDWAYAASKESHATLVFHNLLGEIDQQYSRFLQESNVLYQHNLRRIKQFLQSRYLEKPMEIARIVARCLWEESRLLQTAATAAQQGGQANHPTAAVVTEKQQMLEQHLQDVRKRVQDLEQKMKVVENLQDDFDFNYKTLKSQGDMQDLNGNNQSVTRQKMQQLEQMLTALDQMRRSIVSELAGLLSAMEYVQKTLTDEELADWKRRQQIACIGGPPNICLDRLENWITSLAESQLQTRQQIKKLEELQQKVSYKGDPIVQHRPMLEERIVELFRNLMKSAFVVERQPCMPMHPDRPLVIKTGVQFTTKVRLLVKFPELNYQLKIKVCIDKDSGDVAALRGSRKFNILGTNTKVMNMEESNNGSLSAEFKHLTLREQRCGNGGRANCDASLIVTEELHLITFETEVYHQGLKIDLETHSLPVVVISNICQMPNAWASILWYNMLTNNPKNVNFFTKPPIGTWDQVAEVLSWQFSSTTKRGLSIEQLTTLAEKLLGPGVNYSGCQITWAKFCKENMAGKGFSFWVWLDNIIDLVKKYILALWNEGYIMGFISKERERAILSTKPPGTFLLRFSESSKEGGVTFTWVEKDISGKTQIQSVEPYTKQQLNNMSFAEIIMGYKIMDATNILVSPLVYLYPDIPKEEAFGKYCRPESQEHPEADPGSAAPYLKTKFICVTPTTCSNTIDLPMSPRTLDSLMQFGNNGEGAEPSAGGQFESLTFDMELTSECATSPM
How it was run: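 Values derive from bidirectional fits relative to DMSO of reporter mRNA levels, measured by RT-PCR with capillary electrophoresis, in HepG2 cells carrying transiently transfected cis-regulated reporter units and exposed 24 h.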

Measured: AC50

O=C(O)COc1ccccc1
inactive: all assays above

BrCBr
inactive: all assays above

COc1cc(OC)nc(Oc2cccc(Oc3nc(OC)cc(OC)n3)c2C(=O)O)n1
inactive: all assays above

O=C1C=CC(=O)C=C1
active: [3] 61.2 µM
inactive: all other assays above

Nc1ccccc1
inactive: all assays above

C=C(Cl)Cl
inactive: all assays above

Oc1ccc(Cl)cc1
inactive: all assays above
